# Assay results reported in publication PMC8384837, “Expanding the binding specificity for RNA recognition by a PUF domain”.
# Target: PUM1 PUF domain R5-ERA (Homo sapiens, UniProt Q14671 828-1176, C1007E;Q1011A)
# Assay: yeast three-hybrid, YBZ-1, SC-Leu-His + 0.5 mM 3-AT, 4 days
# Conditions: tags: N-Gal4 AD-HA kept; label: inside an RPR1-promoter hybrid RNA with tandem MS2 sites; ssRNA
# Method in brief: (§1)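 Sequencing with Illumina followed PCR amplification of the repeat regions from transformants grown four days on SC-Leu (input) or SC-Leu-His + 0.5 mM 3-AT (selection). The transformants were strain YBZ-1 with a LexA–MS2 coat fusion and a HIS3 reporter, carrying Pumilio-1 PUF domain libraries and matching RNA elements. The interaction score is the log change in variant frequency from input to selection, computed in log2 with a pseudocount of 1 for absent variants.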
row,Sequence,binding signal
1,GGCUAGAACUAGUGGAUCCCCCGGCGCCCGGCGGCUCGAGCCCGGGUAAGUGUCAAUAGUCUGCAUGCCGCCGGGCGCCAUGCCUGCAGGUCGACUCUAGAAAACAUG,0.84 log2 enrichment (interaction score)
2,GGCUAGAACUAGUGGAUCCCCCGGCGCCCGGCGGCUCGAGCCCGGGUAAGUGUAAAUAGUCUGCAUGCCGCCGGGCGCCAUGCCUGCAGGUCGACUCUAGAAAACAUG,3.08 log2 enrichment (interaction score)
3,GGCUAGAACUAGUGGAUCCCCCGGCGCCCGGCGGCUCGAGCCCGGGUAAGUGUGAAUAGUCUGCAUGCCGCCGGGCGCCAUGCCUGCAGGUCGACUCUAGAAAACAUG,2.24 log2 enrichment (interaction score)
4,GGCUAGAACUAGUGGAUCCCCCGGCGCCCGGCGGCUCGAGCCCGGGUAAGUGUUAAUAGUCUGCAUGCCGCCGGGCGCCAUGCCUGCAGGUCGACUCUAGAAAACAUG,1.72 log2 enrichment (interaction score)

# Target: PUM1 PUF domain R3-GRS (Homo sapiens, UniProt Q14671 828-1176, C935G;Q939S)
# Assay: as above
# Conditions: tags: N-Gal4 AD-HA kept; label: inside an RPR1-promoter hybrid RNA with tandem MS2 sites; ssRNA
# Method in brief: as §1
row,Sequence,binding signal
1,GGCUAGAACUAGUGGAUCCCCCGGCGCCCGGCGGCUCGAGCCCGGGUAAGUGUAAAUAGUCUGCAUGCCGCCGGGCGCCAUGCCUGCAGGUCGACUCUAGAAAACAUG,2.84 log2 enrichment (interaction score)
2,GGCUAGAACUAGUGGAUCCCCCGGCGCCCGGCGGCUCGAGCCCGGGUAAGUGUAAUUAGUCUGCAUGCCGCCGGGCGCCAUGCCUGCAGGUCGACUCUAGAAAACAUG,1.26 log2 enrichment (interaction score)
3,GGCUAGAACUAGUGGAUCCCCCGGCGCCCGGCGGCUCGAGCCCGGGUAAGUGUAAGUAGUCUGCAUGCCGCCGGGCGCCAUGCCUGCAGGUCGACUCUAGAAAACAUG,1.73 log2 enrichment (interaction score)

# Target: PUM1 PUF domain R1-RSN (Homo sapiens, UniProt Q14671 828-1176, S863R;R864S;Q867N)
# Assay: as above
# Conditions: tags: N-Gal4 AD-HA kept; label: inside an RPR1-promoter hybrid RNA with tandem MS2 sites; ssRNA
# Method in brief: as §1
row,Sequence,binding signal
1,GGCUAGAACUAGUGGAUCCCCCGGCGCCCGGCGGCUCGAGCCCGGGUAAGUGUAAAUUGUCUGCAUGCCGCCGGGCGCCAUGCCUGCAGGUCGACUCUAGAAAACAUG,4.41 log2 enrichment (interaction score)
2,GGCUAGAACUAGUGGAUCCCCCGGCGCCCGGCGGCUCGAGCCCGGGUAAGUGUAAAUCGUCUGCAUGCCGCCGGGCGCCAUGCCUGCAGGUCGACUCUAGAAAACAUG,5.16 log2 enrichment (interaction score)
3,GGCUAGAACUAGUGGAUCCCCCGGCGCCCGGCGGCUCGAGCCCGGGUAAGUGUAAAUGGUCUGCAUGCCGCCGGGCGCCAUGCCUGCAGGUCGACUCUAGAAAACAUG,2.27 log2 enrichment (interaction score)
